This is an account of results in the supplement of paper PMC10981050.

By cell viability is commonly meant a read-out of living cells in per cent, often relative to untreated cells.

Counter-ions that a name gives are not always drawn.

The first assay concerns K562. As to the kind of experiment: cell viability relative to vehicle control; higher = less cytotoxic. The settings on record: 10 µM; SRSF2 genotype: SRSF2 wt/wt. The essentials:
(§1)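 CRISPR-edited SRSF2 P95 mutant and isogenic wild-type clones of four leukaemia lines were screened against Selleck bioactive, kinase and epigenetic probe libraries, with identity-inconsistent compounds removed. Compounds were acoustically dispensed into 384-well plates at a single 10 µM dose, with 2000 cells in 50 µL medium per well. After 48 h, supernatant was removed and CellTiter-Glo luminescence was read. Viability was expressed as percent of the on-plate DMSO vehicle control, analysed in Genedata Screener.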
`CN(C)CCCN1c2ccccc2Sc2ccc(Cl)cc21` [Chlorpromazine HCl]: the cell viability is 65.6%. With `CCOC(=O)c1ccc(C#Cc2ccc3c(c2)C(C)(C)CCS3)nc1` [Tazarotene (Avage)], the cell viability turned out to be 78.1%. The same measure, in the same setting: under `OC[C@H]1O[C@@H](OCCc2ccc(O)cc2)[C@H](O)[C@@H](O)[C@@H]1O` [Salidroside (Rhodioloside)] stands 102%; under `C=C[C@]1(C)C[C@@H](OC(=O)CSC(C)(C)CNC(=O)[C@H](N)C(C)C)[C@]2(C)[C@H](C)CC[C@]3(CCC(=O)[C@H]32)[C@@H](C)[C@@H]1O` [Valnemulin HCl], 75.3%. Regarding `CCS(=O)(=O)CCn1c([N+](=O)[O-])cnc1C` [Tinidazole], the cell viability was 100%. For `O=C(Cc1ccc(-c2ccc(OCCN3CCOCC3)cc2)cn1)NCc1ccccc1`, the cell viability was found to be 33%. The same measure, in the same setting: under `COC(=O)C1=C(C)NC(C)=C(C(=O)OCCN2CCN(C(c3ccccc3)c3ccccc3)CC2)C1c1cccc([N+](=O)[O-])c1` (configuration not stated) [Manidipine dihydrochloride (CV-4093)] stands 53.6%; under `O=S(=O)(O)c1cc(O)ccc1O` [Calcium Dobesilate], 103%; under `CC(=O)OCC(=O)[C@@]1(O)[C@H](C)C[C@H]2[C@@H]3CCC4=CC(=O)C=C[C@]4(C)[C@@]3(F)[C@@H](O)C[C@@]21C` [Dexamethasone acetate], 106%. Same read-out and setting: under `O=C([O-])c1ccccc1O.[Na+]` [Sodium salicylate] stands 85.5%; under `C=C1C(=O)O[C@@H]2C[C@@]3(C)CCCC(=C)[C@@H]3C[C@H]12` [Isoalantolactone], 40.2%. Turning to `c1ccc(Cn2c(-c3ccc(OCC(C4CCNCC4)n4c(-c5ccccc5)nc5ccccc54)cc3)nc3ccccc32)cc1` (configuration not stated) [Deltarasin], the cell viability stood at 0.44%. On the same count and under the same terms, for `O=C(Nc1ccccc1-c1cn2c(CN3CCNCC3)csc2n1)c1cnc2ccccc2n1` the value was 0.26%.

Another assay relates to MARIMO. The description is as above. As to conditions: 10 µM; SRSF2 genotype: SRSF2 P95H/wt. A digest of the protocol: as §1
For `OCC1OC(OC2OC(CO)C(O)C(O)C2O)C(O)C(O)C1O` [D-(+)-Trehalose Anhydrous], the cell viability was 111%. In the case of `CCCCCCCCCCCCCCCCCC[N+](C)(C)C` [Trimethyloctadecylammonium bromide], the cell viability was found to be 12.1%. The same measure, in the same setting: under `CC(C)c1cc(-c2ccc(F)c3ccccc23)nc(N)n1` stands 89.5%; under `Cc1nc2n(c(=O)c1CCN1CCC(c3noc4cc(F)ccc34)CC1)CCCC2` [Risperidone (Risperdal)], 94%. On the same count and under the same terms, for `Cc1[nH]c2ccccc2c1C1=C(NCCc2ccc(F)cc2)C(=O)N(C)C1=O` the value was 94.9%.

As to `Cc1nc(N)sc1-c1ccnc(Nc2ccc(N3CCOCC3)cc2)n1`, the cell viability is 40.8%.

On to `CN(C)CCC(c1ccc(Br)cc1)c1ccccn1` (configuration not stated) [Brompheniramine hydrogen maleate], for which the cell viability came to 86.2%. Take `C[S+](CC[C@H](N)C(=O)[O-])C[C@H]1O[C@@H](n2cnc3c(N)ncnc32)[C@H](O)[C@@H]1O` (some centres not stated) [Ademetionine disulfate tosylate]: the cell viability was 102%. `CNCc1cc(-c2ccccc2F)n(S(=O)(=O)c2cccnc2)c1` [Vonoprazan Fumarate (TAK-438)]: the cell viability was found to be 85.5%.

Take `C=CC(=O)N1CC[C@@H](Oc2nc(Nc3ccc(N4CCC(N5CCN(C)CC5)CC4)cc3)c(C(N)=O)nc2CC)C1` [ASP8273 (Naquotinib)]: the cell viability was 26.7%. Still for that read-out and setting: for `CC(=O)NC[C@H]1CN(c2ccc(N3CCOCC3)c(F)c2)C(=O)O1` [Linezolid (Zyvox)] the value was 85%. The same measure, in the same setting: under `CC(C)=CCC[C@](C)(O[C@@H]1O[C@H](CO)[C@@H](O)[C@H](O)[C@H]1O)[C@H]1CC[C@]2(C)[C@@H]1[C@H](O)C[C@@H]1[C@@]3(C)CC[C@H](O)C(C)(C)[C@@H]3[C@@H](O[C@@H]3O[C@H](CO)[C@@H](O)[C@H](O)[C@H]3O[C@@H]3OC[C@@H](O)[C@H](O)[C@H]3O)C[C@]12C` [Notoginsenoside R1] stands 106%. Same read-out and setting: for `CC#CC(=O)Nc1ccc2ncnc(Nc3cccc(Br)c3)c2c1` the value was 34.7%; for `Cc1cccc(C#Cc2ccccc2)n1`, 102%. For `CO/N=C(\C(=O)N[C@@H]1C(=O)N2C(C(=O)O)=C(CSc3nnnn3C)CS[C@H]12)c1csc(N)n1` [Cefmenoxime hydrochloride], the cell viability was 98.4%. Still for that read-out and setting: under `CC1(C)CC(=O)c2c(C(F)(F)F)nn(-c3ccc(C(N)=O)c(N[C@H]4CC[C@H](O)CC4)c3)c2C1` stands 30.9%; under `CC1(C)C=Cc2c(ccc3c2OC[C@@H](c2ccc(O)cc2O)C3)O1` [Glabridin], 87.5%. The same measure, in the same setting: for `COc1cccc(-c2cc(NCc3ccc4c(c3)OCO4)nc(N)n2)c1` [Wnt agonist 1] the value was 8.72%; for `CNC1CCC(N(Cc2cccc(-c3ccncc3)c2)C(=O)c2sc3ccccc3c2Cl)CC1` (configuration not stated) [Smoothened Agonist (SAG) HCl], 53.8%; for `NCCCCCNCC12CC3CC(CC(C3)C1)C2` [IEM 1754 dihydrobroMide], 104%. Same read-out and setting: under `NC(=S)c1ccncc1` [Thioisonicotinamide] stands 96.9%; under `C[C@@]1(F)[C@H](O)[C@@H](CO)O[C@H]1n1ccc(=O)[nH]c1=O` [2'-deoxy-2'-fluoro-2'-C-methyluridine], 87.2%. As for `Nc1cccc2c1CN(C1CCC(=O)NC1=O)C2=O` (configuration not stated) [Lenalidomide (CC-5013)], the cell viability stood at 97.1%. The same measure, in the same setting: for `Cc1ccccc1N1C(=O)c2cc(S(N)(=O)=O)c(Cl)cc2NC1C` (configuration not stated) [Metolazone (Zaroxolyn)] the value was 96%; for `CCC/C=C1\OC(=O)C2=C1CCC=C2` [Ligustilide], 60.9%; for `OC[C@@H](O)[C@@H](O)[C@H](O)[C@H](O)CO` [D-Mannitol (Osmitrol)], 107%.

For the compound `CN(C)CCCN1c2ccccc2Sc2ccc(Cl)cc21` [Chlorpromazine HCl], the cell viability was 40.4%. On to `CCOC(=O)c1ccc(C#Cc2ccc3c(c2)C(C)(C)CCS3)nc1` [Tazarotene (Avage)], for which the cell viability was found to be 46.6%.

As for `OC[C@H]1O[C@@H](OCCc2ccc(O)cc2)[C@H](O)[C@@H](O)[C@@H]1O` [Salidroside (Rhodioloside)], the cell viability was 106%. As to `C=C[C@]1(C)C[C@@H](OC(=O)CSC(C)(C)CNC(=O)[C@H](N)C(C)C)[C@]2(C)[C@H](C)CC[C@]3(CCC(=O)[C@H]32)[C@@H](C)[C@@H]1O` [Valnemulin HCl], the cell viability turned out to be 74%. On the same count and under the same terms, under `CCS(=O)(=O)CCn1c([N+](=O)[O-])cnc1C` [Tinidazole] stands 96.6%. The same measure, in the same setting: for `O=C(Cc1ccc(-c2ccc(OCCN3CCOCC3)cc2)cn1)NCc1ccccc1` the value was 6.74%. Same read-out and setting: for `COC(=O)C1=C(C)NC(C)=C(C(=O)OCCN2CCN(C(c3ccccc3)c3ccccc3)CC2)C1c1cccc([N+](=O)[O-])c1` (configuration not stated) [Manidipine dihydrochloride (CV-4093)] the value was 67.1%.

`O=S(=O)(O)c1cc(O)ccc1O` [Calcium Dobesilate]: the cell viability was found to be 103%. The same measure, in the same setting: for `CC(=O)OCC(=O)[C@@]1(O)[C@H](C)C[C@H]2[C@@H]3CCC4=CC(=O)C=C[C@]4(C)[C@@]3(F)[C@@H](O)C[C@@]21C` [Dexamethasone acetate] the value was 105%; for `O=C([O-])c1ccccc1O.[Na+]` [Sodium salicylate], 94.4%; for `C=C1C(=O)O[C@@H]2C[C@@]3(C)CCCC(=C)[C@@H]3C[C@H]12` [Isoalantolactone], 23%. Still for that read-out and setting: for `c1ccc(Cn2c(-c3ccc(OCC(C4CCNCC4)n4c(-c5ccccc5)nc5ccccc54)cc3)nc3ccccc32)cc1` (configuration not stated) [Deltarasin] the value was 0.34%; for `O=C(Nc1ccccc1-c1cn2c(CN3CCNCC3)csc2n1)c1cnc2ccccc2n1`, 0.19%.
